Assay results published in ChEMBL document CHEMBL3988442, “University of Dundee, Small-Polar-MMV Screening Library” (2021).
Among all 53,000 compounds or so, about 900 (1.7%) showed an effect of 50% or more. The full list was thinned out, with strong results kept by preference.

What follows are molecules tested on Mycobacterium tuberculosis (assay: Cornell - Phenotypic assay to identify agents that inhibit growth of Mycobacterium tuberculosis). Details: 10 mM as filed; unlikely as a test dose.
Format: functional
Set-up: scale not given: direction of the effect not stated beside the values

SMILES	Percent Effect
O=C(COCC1CC1)Nc1cc(-c2ccc(Br)s2)n[nH]1	108.2%
CC(C)CCNC(=O)c1csc(NC2CC2)n1	27.3%
COCCOc1ccc(NC(=O)N(CCO)C2CC2)cn1	5.522%
c1cc(CN2CCCC(c3ccnc4nccn34)C2)ccn1 (centres undefined)	21.25%
COCCC(=O)N1CCC(c2cncc(Oc3cccnc3)n2)CC1	-4.018%
O=C(N[C@H]1CN(c2nc(CO)cs2)C[C@@H]1C1CC1)C1CCCCC1	56.52%
CCC(C)NC(=O)c1snnc1-c1ccc(OC)cc1 (centres undefined)	21.58%
Cc1nc(C2CCCNC2)cc(N(C)CCc2ccccc2)n1 (centres undefined)	0.6184%
CC(CCc1ccco1)NC(=O)Nc1cc(C(F)(F)F)c[nH]c1=O (centres undefined)	102.9%
COc1cccc(C2CC(=O)Nc3nc(N4CCCCC4)sc32)c1OC (centres undefined)	70.71%
COc1ccccc1Oc1cncc(C2CCCN(C)C2)n1 (centres undefined)	10.25%
COc1ccc(N2CCC(N3C[C@H](NC(C)=O)[C@@H](C(C)C)C3)CC2)cc1	33.6%
CC1CCCN(C(=O)c2cc(-c3ccco3)cs2)C1 (centres undefined)	33.45%
N#Cc1cn[nH]c1NCc1cc(Cl)cc(Cl)c1O	4.06%
CC1CCN(c2ccc(C(=O)N3CCCC3c3ccc[nH]3)cn2)CC1 (centres undefined)	84.24%
Cc1cnn(CC2CCCN2Cc2nnc(C(C)C)o2)c1 (centres undefined)	-69.76%
O=C(Nc1cnn(-c2ccccc2Cl)c1)N[C@@H]1C=C[C@H](CO)C1	52.75%
Cc1cccc(NC(=O)[C@@H]2CCCN2Cc2ccc(C#N)cc2F)n1	12.34%
Cc1cc2ccccc2n1CCC(=O)N1CCCCC1CCO (centres undefined)	105.9%
CCc1ccc(S(=O)(=O)Nc2cc(C(=O)O)c(F)cc2F)s1	1.964%
Cc1cc(C)nc(N2CCC(c3cc(CCO)[nH]n3)C2)n1 (centres undefined)	21.68%
CO[C@@H]1CCC[C@@H](NC(=O)CCCn2cncn2)[C@H]1O	5.133%
Cc1ccc(CN2CCN(c3ccc(F)cn3)CC2=O)cc1C	39.83%
COc1ccc(OC2CCN(c3ccncc3)CC2)cc1	27.59%
CC(C)c1cc(C(=O)N2CCN(c3ncc4c(n3)CCOC4)CC2)on1	-0.8267%

SMILES	Percent Effect
CCC1c2cccn2CCN1C(=O)c1ccc2nonc2c1 (centres undefined)	10.7%
CCC1CCCCN1C(=O)Cn1nc(-c2ccc(C)o2)cc(N)c1=O (centres undefined)	-6.265%
CCN(CC)c1nc(Nc2cccc(C(C)O)c2)nc2ccccc12 (centres undefined)	104.6%
O=C(NCC1(O)COCCN(Cc2cccc(O)c2)C1)c1ccccn1 (centres undefined)	-47.38%
COc1ccc(-c2cn([C@H](CO)CC(C)C)nn2)cn1	26.72%
Cc1ccc(OCc2nc(CNCCn3cccn3)cs2)cc1	44.09%
CN(C)c1cc2c(nn1)CCN(C(=O)C1Cc3ccccc3S1)C2 (centres undefined)	54.31%
COc1cccc(CNc2ccc(F)c(Cl)c2)c1O	58.04%
CSc1cccc(CN(C)C(=O)c2cccc(C3CCCNC3)c2)c1 (centres undefined)	36.25%
COc1ccc(S(=O)(=O)N2CCOC(C)(C(N)=O)C2)cc1 (centres undefined)	55.81%
Cc1ccc(-c2nnc(CNCCn3cc(C)cn3)o2)cc1	51.67%
O=C(N1CCOCC1)[C@@]12CCO[C@@H]1CCN(C1CCCCC1)C2.O=C(O)C(F)(F)F	-10.99%
CCN1CCCC(O)(c2nc(C)c(CCOc3ccccc3Cl)s2)CC1 (centres undefined)	12.65%
COc1cccc(N2CCN(Cc3cc(C)cc(F)c3)CC2=O)c1	45.53%
Cc1occc(=O)c1OCC(=O)N1CCN(c2ccccc2)CC1	32.32%
Cc1c(-c2cc(C(F)(F)F)nc(N3CCC(N)CC3)n2)cnn1C	2.397%
O=C1CC(N2CCN(c3ccc(F)cc3)CC2)C(=O)N1Cc1cccs1 (centres undefined)	42.8%
CCN(C)c1ncnc2c1CCN(S(=O)(=O)c1ccccc1)CC2.O=C(O)C(F)(F)F	2.965%
CCNc1nnc(CCn2nc(C)c(Br)c2C)s1	29.93%
CC(C)Cn1ccc2c(NC(=O)c3n[nH]c4c3CCC4)cccc21	50.74%
Cc1noc(CCCC(=O)Nc2ncccc2Br)n1	-30.93%
CCc1ccc(CN2CCN(c3ccc(Cl)nn3)CC2)nc1	44.3%
CC(=O)N1CCc2[nH]cnc2C12CCN(C(=O)Cc1cccs1)CC2	5.963%
O=C(O)C(F)(F)F.O=S(=O)(NCC1COCc2c(-c3ccncc3)nnn2C1)C1CC1 (centres undefined)	13.64%
CC(=O)NCC1CCN(c2ccnc3ccc(Br)cc23)CC1	9.267%

SMILES	Percent Effect
CC(Cn1cccn1)NCc1csc(-c2ccsc2)n1 (centres undefined)	13.88%
CC(C)c1nn(C)c(N(C)C)c1CNC1CCN(C2CC2)CC1.Cl	42.5%
Cn1cccc1C(O)CNC(=O)COc1ccccc1F (centres undefined)	31.15%
CCOc1ccnc(N2CCN(C(=O)c3cccnc3)CC2)n1	-18.66%
COc1cccc(CC2CN(C3CC(C)(C)NC(C)(C)C3)CCO2)c1 (centres undefined)	-51.86%
Cc1cc(C(=O)N2CCN(c3nc4ccccc4s3)CC2)no1	-60.39%
Cn1cccc1CN(C(=O)Cc1cccs1)C1CC1	91.3%
Cc1nc(C2CCCN2CC(=O)Nc2cc(C(C)(C)C)nn2C)no1 (centres undefined)	-17.86%
Cc1ccc(OCC(=O)NS(=O)(=O)Cc2ccccc2)cc1	7.336%
CSc1[nH]c(=O)c(C(=O)N2CCCC2C2CCCC2)cc1C#N (centres undefined)	65.7%
Cc1[nH]ncc1CCCNC(=O)Nc1ccccc1	-14.63%
CC(C)(C)NC(=O)CNC(=O)Nc1cc(-c2ccccc2)ns1	38.08%
CC(C)N1CCCC1c1nc(N(C)C)ncc1I (centres undefined)	5.368%
Fc1cccnc1O[C@@H]1CN(Cc2ccccn2)[C@@H]2CCCO[C@@H]21.O=C(O)C(F)(F)F.O=C(O)C(F)(F)F	2.355%
CCCN(CCn1c(=O)oc2ccccc21)CC1CC1	69.63%
Cc1nn(C)cc1C(=O)NCc1csc(C2CC2)n1	0.3942%
CNC(=O)[C@@H]1CC[C@@H]2[C@@H](CCN2Cc2ccccc2F)O1.O=C(O)C(F)(F)F	-11.16%
CN(Cc1noc(-c2ccccc2)n1)C(=O)CSc1nnc(N)s1	-22.54%
COCCN1CCCC(c2ncc(C(=O)N3CCOCC3)c(C)n2)C1 (centres undefined)	-5.414%
O=S(=O)(Nc1cnc(N2CCOCC2)nc1)c1cccc(F)c1	17.36%
COC(=O)N1CCC(Nc2ccc(C#N)c(Cl)c2)C1 (centres undefined)	66.83%
CN(Cc1ccc(F)cc1)CC1(O)CCN(C(=O)c2cccs2)C1 (centres undefined)	-44.56%
CNc1[nH]nc(N)c1C(=O)Nc1ccc(OC)cc1	-4.193%
O=S(=O)(NCCCn1cncn1)c1ccc2c(c1)OCCO2	-20.65%
CCCn1nccc1C(=O)Nc1ncc(C)s1	29.79%

SMILES	Percent Effect
CC(=O)N1CC(c2n[nH]c3ncccc23)C1	-13.82%
COc1ccc(CNC(=O)C(NC(=O)Cc2ccccc2)C(C)C)cn1 (centres undefined)	-38.43%
Cc1ccc(-c2ccc(Cl)nn2)cc1S(N)(=O)=O	6.758%
CCCc1nc(N2CCC(C)CC2)c2c(n1)c(C)nn2CC	17.45%
CCn1nc(C)cc1C(=O)N1C[C@@H]2C[C@@H](c3nnc(C)[nH]3)O[C@@H]2C1	-8.9%
Cc1ncc2c(n1)CN(CC(=O)Nc1cccnc1)CC2	-17.74%
COc1ccc(Cl)cc1CCNC(=O)NCc1noc(C)n1	15.04%
Cc1cc(C(=O)CN2CCN(c3nccs3)CC2)c(C)n1C1CC1	7.889%
O=C(NCC1CCCO1)c1cc(-c2ccc3c(c2)CCO3)n[nH]1 (centres undefined)	-17.9%
O=C(CNc1ccc(OCC2CCOCC2)cc1)NCc1ccco1	31.46%
Cc1cnc(N2CCOC3(CCCN(C(=O)C(C)C)C3)C2)nc1 (centres undefined)	8.771%
CN(CCc1ncnn1-c1ccccc1Cl)C1CCS(=O)(=O)C1 (centres undefined)	-16.6%
Cc1noc([C@]23COC[C@H]2CN(C(=O)COC2CCCC2)C3)n1	1.713%
COC(=O)c1occc1Cn1cc(Br)cn1	-5.91%
COc1ccnc(N2Cc3cnc(C(C)(C)C)nc3C2)n1	15.27%
CCC(C)N(Cc1cnc(OC)nc1)Cc1ccsc1 (centres undefined)	-2.85%
Cc1ccc(-c2cc(N)c(=O)n(C(C)C(=O)NC(C)C)n2)o1 (centres undefined)	26.87%
CN1CCN(c2ncccc2N)CC1	-43.88%
Cc1ccc(-c2noc(C3CCN3C(=O)c3c(C)noc3C)n2)s1 (centres undefined)	48.41%
Cc1cnc(N2C[C@@H]3CN(C4CCOC4)CCC[C@]3(C(=O)O)C2)nc1.O=C(O)C(F)(F)F (some centres undefined)	13.6%
CC(C(N)=O)n1nc(-c2cccs2)cc(N)c1=O (centres undefined)	-30.4%
CN(C)c1cccc(CNC(=O)Nc2ccc3[nH]nnc3c2)n1	45.79%
CCCc1noc(CN2CCCC2c2ccsc2)n1 (centres undefined)	52.86%
CC(C)CCCNC(=O)Nc1ccc(F)c(C(N)=O)c1	-8.199%
